The results in this text go back to PubChem BioAssay (NCI).

Assay [1] can be described thus: NCI Yeast Anticancer Drug Screen. Data for the rad50 strain (AID 155).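 Note: 0% = growth of vehicle-only cultures of the same strain.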 Particulars: S. cerevisiae rad50 strain growth inhibition, active compounds read high. In outline:
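Cells are treated with compound, grown, and their growth is then scored against vehicle-only cultures of the same repair-deficient yeast strain.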

Assay [2] can be described thus: NCI Yeast Anticancer Drug Screen. Data for the mec2-1 strain (AID 157). Particulars: S. cerevisiae mec2-1 strain, active compounds read high. The gist of the method:
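mec2-1 yeast strain, carrying an alteration in DNA damage repair or cell cycle control, was exposed to compounds; growth inhibition was measured relative to vehicle-treated controls.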

A short description of assay [3]: NCI Yeast Anticancer Drug Screen. Data for the sgs1 mgt1 strain (AID 161).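 Note: 0% = growth of cultures given vehicle only.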 Particulars: S. cerevisiae sgs1 mgt1 strain, active compounds read high. The gist of the method: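 This yeast growth screen uses a strain with defined DNA-repair lesions; compound-treated growth is compared with vehicle-treated growth.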
The nature of assay [4]: NCI Yeast Anticancer Drug Screen. Data for the cln2 rad14 strain (AID 165).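 Note: 0% = growth equal to vehicle treated cultures.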 To be noted: S. cerevisiae cln2 rad14 strain, active compounds read high. The gist of the method:
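Yeast carrying cln2 and rad14 alterations (cell cycle control and DNA damage repair) were exposed to compounds. Growth inhibition was measured against vehicle-treated controls.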

Assay [5] can be described thus: NCI Yeast Anticancer Drug Screen. Data for the bub3 strain (AID 167). To be noted: S. cerevisiae bub3 mutant strain, active compounds read high. In outline:
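Part of a panel of yeast mutants defective in DNA damage repair or cell cycle regulation. Each strain is grown with compound, and inhibition is calculated relative to solvent-treated cultures.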

The nature of assay [6]: NCI Yeast Anticancer Drug Screen. Data for the mlh1 rad18 strain (AID 175). Particulars: S. cerevisiae mlh1 rad18 strain growth inhibition, active compounds read high. In outline: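 Growth inhibition of the yeast strain was measured after compound exposure and expressed relative to vehicle-treated controls. The strain carries defined defects in DNA damage repair.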
Where [7] appears, read: at 5.0 µM (retest, dose inferred, filed as 0.5).
Setting [8] is: at 50.0 µM (retest, dose inferred, filed as 5.0).

Compounds without any hit were thinned out: in the full panel of roughly 79,000, 15% have a hit. Unmarked numbers belong to inactive results. Active and inactive are the calls of the source. Cut-off read from the data, not from the text of the source: active = growth inhibition above about 70%; inactive = the rest.

As for `C[CH2][Sn]([CH2]C)([O]C(C)=O)[O][Sn]([CH2]C)([CH2]C)[O]C(C)=O`, the growth inhibition in assay [1] (setting [7]) was 23%; in assay [1] (setting [8]) it was 80% (active); in assay [1] (at 50.0 µM), 64%; in assay [2] (setting [7]), 24%; in assay [2] (setting [8]), 91% (active); in assay [2] (at 50.0 µM), 60.1%. In addition, the growth inhibition in assay [3] (setting [7]) is 15%; in assay [3] (setting [8]) it was 82% (active); in assay [3] (at 50.0 µM), 84.8% (active); in assay [4] (setting [7]), 30%; in assay [4] (setting [8]) it was 68%; in assay [4] (at 50.0 µM) it was 86.1% (active). Also, the growth inhibition in assay [5] (setting [7]) is 21%; in assay [5] (setting [8]) it was 78% (active); in assay [5] (at 50.0 µM), 84.3% (active); in assay [6] (setting [7]), 26%; in assay [6] (setting [8]), 86% (active); in assay [6] (at 50.0 µM), 89.1% (active).
Turning to `C[N+](C)=C1C=CC(=C2C=CSC=C2)C=C1`, the growth inhibition was 22% in assay [1] (setting [7]); 45% in assay [1] (setting [8]); 11.1% in assay [1] (at 50.0 µM); 27% in assay [2] (setting [7]); 36% in assay [2] (setting [8]); 10.3% in assay [2] (at 50.0 µM). Further, the growth inhibition is 20% in assay [3] (setting [7]); 46% in assay [3] (setting [8]); 59.8% in assay [3] (at 50.0 µM); 29% in assay [4] (setting [7]); 45% in assay [4] (setting [8]); 25% in assay [4] (at 50.0 µM). Besides, the growth inhibition in assay [5] (setting [7]) was 17%; in assay [5] (setting [8]), 72% (active); in assay [5] (at 50.0 µM) it was 79.2% (active); in assay [6] (setting [7]) it was 26%; in assay [6] (setting [8]) it was 52%; in assay [6] (at 50.0 µM), 89.8% (active).
As for `CCCCCCCCCCCCNCCc1ccccc1`, the growth inhibition in assay [1] (setting [7]) was 99% (active); in assay [1] (setting [8]), 99% (active); in assay [1] (at 50.0 µM), 98.2% (active); in assay [2] (setting [7]), 99% (active); in assay [2] (setting [8]), 98% (active); in assay [2] (at 50.0 µM), 98.8% (active). Besides, the growth inhibition in assay [3] (setting [7]) is 99% (active); in assay [3] (setting [8]), 98% (active); in assay [3] (at 50.0 µM), 98.9% (active); in assay [4] (setting [7]) it was 99% (active); in assay [4] (setting [8]), 98% (active); in assay [4] (at 50.0 µM), 98% (active). In addition, the growth inhibition in assay [5] (setting [7]) is 99% (active); in assay [5] (setting [8]), 98% (active); in assay [5] (at 50.0 µM), 98.2% (active); in assay [6] (setting [7]) it was 99% (active); in assay [6] (setting [8]), 98% (active); in assay [6] (at 50.0 µM), 98.8% (active).
As for `Cc1ccc(N=P(c2ccccc2)(c2ccccc2)c2ccccc2)cc1.[I][Hg][I]`, the growth inhibition was 99% (active) in assay [1] (setting [7]); 99% (active) in assay [1] (setting [8]); 94.7% (active) in assay [1] (at 50.0 µM); 100% (active) in assay [2] (setting [7]); 100% (active) in assay [2] (setting [8]); 99.7% (active) in assay [2] (at 50.0 µM). Also, the growth inhibition in assay [3] (setting [7]) was 100% (active); in assay [3] (setting [8]), 99% (active); in assay [3] (at 50.0 µM), 98.9% (active); in assay [4] (setting [7]), 99% (active); in assay [4] (setting [8]), 99% (active); in assay [4] (at 50.0 µM), 99% (active). The growth inhibition was 99% (active) in assay [5] (setting [7]); 98% (active) in assay [5] (setting [8]); 98.3% (active) in assay [5] (at 50.0 µM); 99% (active) in assay [6] (setting [7]); 99% (active) in assay [6] (setting [8]); 99.3% (active) in assay [6] (at 50.0 µM).
For `CN(C)c1ccc(N=Cc2c([O-])ccc3ccccc23)cc1.[C-]#[O+].[C-]#[O+].[Ir]`, the growth inhibition in assay [1] (setting [7]) was 1%; in assay [1] (setting [8]), 1%; in assay [1] (at 50.0 µM), 83.4% (active); in assay [2] (setting [7]), 15%; in assay [2] (setting [8]), 15%; in assay [2] (at 50.0 µM), 60.4%. The growth inhibition is -17% in assay [3] (setting [7]); -17% in assay [3] (setting [8]); 78.3% (active) in assay [3] (at 50.0 µM); 3% in assay [4] (setting [7]); 3% in assay [4] (setting [8]); 77.1% (active) in assay [4] (at 50.0 µM). Besides, the growth inhibition was 2% in assay [5] (setting [7]); 2% in assay [5] (setting [8]); 82.5% (active) in assay [5] (at 50.0 µM); 9% in assay [6] (setting [7]); 9% in assay [6] (setting [8]); 71.1% (active) in assay [6] (at 50.0 µM).
As to `Cc1cc(-c2ccccc2)cc(C)[n+]1[O-]`, the growth inhibition in assay [1] (setting [7]) is -1%; in assay [1] (setting [8]) it was 20%; in assay [1] (at 50.0 µM) it was 20.7%; in assay [2] (setting [7]) it was -6%; in assay [2] (setting [8]), 13%; in assay [2] (at 50.0 µM), 28.1%. For the same compound, the growth inhibition in assay [3] (setting [7]) is -6%; in assay [3] (setting [8]), 12%; in assay [3] (at 50.0 µM) it was 54.6%; in assay [4] (setting [7]) it was -8%; in assay [4] (setting [8]) it was -13%; in assay [4] (at 50.0 µM), -31.3%. The growth inhibition was -2% in assay [5] (setting [7]); 14% in assay [5] (setting [8]); -12.7% in assay [5] (at 50.0 µM); -4% in assay [6] (setting [7]); 30% in assay [6] (setting [8]); 5.4% in assay [6] (at 50.0 µM).
`O=P1(Oc2ccccc2)C(c2ccccc2)C(c2ccccc2)=NN1c1ccccc1` (configuration not stated): the growth inhibition in assay [1] (setting [7]) is 29%; in assay [1] (setting [8]), 29%; in assay [1] (at 50.0 µM) it was 90.7% (active); in assay [2] (setting [7]), 12%; in assay [2] (setting [8]), 12%; in assay [2] (at 50.0 µM), 91% (active). Further, the growth inhibition is 23% in assay [3] (setting [7]); 23% in assay [3] (setting [8]); 89.2% (active) in assay [3] (at 50.0 µM); 23% in assay [4] (setting [7]); 23% in assay [4] (setting [8]); 90.8% (active) in assay [4] (at 50.0 µM). Further, the growth inhibition in assay [5] (setting [7]) was 5%; in assay [5] (setting [8]), 5%; in assay [5] (at 50.0 µM) it was 90.1% (active); in assay [6] (setting [7]) it was 11%; in assay [6] (setting [8]), 11%; in assay [6] (at 50.0 µM) it was 89.6% (active).
Take `CC12CCC(O)CC1CCC1C2CCC2(C)C1CC1CC(=O)OC12` (configuration not stated): the growth inhibition is 82% (active) in assay [1] (setting [7]); 98% (active) in assay [1] (setting [8]); 98.5% (active) in assay [1] (at 50.0 µM); 58% in assay [2] (setting [7]); 98% (active) in assay [2] (setting [8]); 85.3% (active) in assay [2] (at 50.0 µM). Further, the growth inhibition in assay [3] (setting [7]) was 83% (active); in assay [3] (setting [8]) it was 98% (active); in assay [3] (at 50.0 µM), 99% (active); in assay [4] (setting [7]), 57%; in assay [4] (setting [8]) it was 99% (active); in assay [4] (at 50.0 µM), 98.8% (active). In addition, the growth inhibition in assay [5] (setting [7]) is 72% (active); in assay [5] (setting [8]) it was 98% (active); in assay [5] (at 50.0 µM), 98.9% (active); in assay [6] (setting [7]) it was 85% (active); in assay [6] (setting [8]), 98% (active); in assay [6] (at 50.0 µM), 97.2% (active).
On to `COc1cccc(C(Cc2ccc(N3C(N)=NC(N)=NC3(C)C)cc2)C(=O)Nc2ccc(S(=O)(=O)F)cc2)c1` (configuration not stated), for which the growth inhibition in assay [1] (setting [7]) is 8%; in assay [1] (setting [8]), 96% (active); in assay [1] (at 50.0 µM), 99.5% (active); in assay [2] (setting [7]) it was -139%; in assay [2] (setting [8]), 99% (active); in assay [2] (at 50.0 µM) it was 99.6% (active). Moreover, the growth inhibition is 1% in assay [3] (setting [7]); 99% (active) in assay [3] (setting [8]); 99.8% (active) in assay [3] (at 50.0 µM); -1% in assay [4] (setting [7]); 92% (active) in assay [4] (setting [8]); 96.7% (active) in assay [4] (at 50.0 µM). Further, the growth inhibition was 1% in assay [5] (setting [7]); 98% (active) in assay [5] (setting [8]); 95% (active) in assay [5] (at 50.0 µM); 6% in assay [6] (setting [7]); 99% (active) in assay [6] (setting [8]); 99.4% (active) in assay [6] (at 50.0 µM).
